Unmarked numbers belong to inactive results. Calls of active or inactive are those of the source. Calls come from the whole dose curve; as a rule, active = well fitted inhibition curve with a large enough effect; inconclusive = small, poorly fitted or top-dose-only effect; inactive = flat fitted curve, though single readings scatter.
Target: Flap endonuclease 1 (Homo sapiens) (UniProt P39748)
Assay: qHTS Validation Assay for the Inhibitors of Human Flap endonuclease 1 (FEN1) (AID 488816)
Settings: FEN1 nuclease activity, fluorogenic DNA substrate; series mostly up to 57.1 µM; activity, negative = inhibition: at the top concentration
From the text: The major human flap endonuclease FEN1 is an efficient structure-specific enzyme that recognizes and cleaves a 5'-unannealed DNA flap. It belongs to the RAD2 family nucleases, which are involved in DNA metabolism and are highly conserved in prokaryotes and eukaryotes. FEN1 is a key enzyme in DNA replication, repair and maintenance of genomic stability. 5'-flap removal by FEN1 is critical for Okazaki fragment processing during lagging strand DNA synthesis, long-patch base excision repair (LP BER), and regulating or facilitating recombination events. […] Deletion of the yeast FEN1 gene, i.e. rad27, results in an increased frequency of short DNA (3-32 bp) repeats, micro- and mini-satellite formation, trinucleotide repeat expansion, spontaneous recombination events, and a severe growth defect in association with cell cycle arrest in late S/G2 phase. […] Cells from fen1-/- blastocysts show increased apoptotic cell death after ionizing radiation treatment, and chicken cells lacking the fen1 gene are hypersensitive to DNA alkylating agents, e.g. methylmethane sulfonate (MMS) and N-methyl-N'-nitro-N-nitrosoguanidine (MNNG), as well as hydrogen peroxide.
FEN1 is found to be increased in many human cancers, including lung, brain cancer, gastric cancer, prostate cancer, pancreatic cancer and breast cancer. […] In particular, elevation of FEN1 in hormone refractory human prostate cancer cells correlates with resistant to various anticancer agents including ionizing radiation, doxorubicin, paclitaxel and vinblastine.
Three uL of reagents (buffer in column 3 and 4 as negative control and 10 nM FEN1 in columns 1, 2, and 5-48) were dispensed into 1,536-well black solid-bottomed plate. Compounds (23 nL) were transferred via Kalypsys pin tool equipped with 1536-pin array (10 nL slotted pins, V&P Scientific, San Diego, CA). The plates were then incubated for 15 min at room temperature, and 1 uL substrate (50 nM final concentration) were added to start the reaction read twice at 0 min read and 15 min on ViewLux reader. Throughout the screen, reagent bottle and all liquid lines were chilled and made light-tight to minimize reagent degradation. All screening operations were performed on a fully integrated robotic system (Kalypsys, San Diego, CA) containing one RX-130 and two RX-90 anthropomorphic robotic arms (Staubli, Duncan, SC). Library plates were screened starting from the lowest and proceeding to the highest concentration, and a "double-dipping" step of the highest concentration was required to access higher concentrations of compounds. Vehicle-only plates, with DMSO being pin-transferred to the entire column 5-48 compound area, were inserted uniformly at the beginning and the end of each library in order to monitor for and record any shifts in the background, which can be affected by reagent dispensers or loss in enzyme activity overtime. Screening data was corrected, normalized, and concentration-effect relationships were derived by using publicly-available curve fitting algorithms developed in-house (http://ncgc.nih.gov/pub/openhts). A four parameter Hill equation was fitted to the concentration-response data by minimizing the residual error between the modeled and observed responses.
% is set by controls: 0 for no effect and ±100 for the full control effect; potency is the fitted concentration of half-maximal effect.

Sequence of Flap endonuclease 1 (Homo sapiens) (P39748 whole entry, looked up): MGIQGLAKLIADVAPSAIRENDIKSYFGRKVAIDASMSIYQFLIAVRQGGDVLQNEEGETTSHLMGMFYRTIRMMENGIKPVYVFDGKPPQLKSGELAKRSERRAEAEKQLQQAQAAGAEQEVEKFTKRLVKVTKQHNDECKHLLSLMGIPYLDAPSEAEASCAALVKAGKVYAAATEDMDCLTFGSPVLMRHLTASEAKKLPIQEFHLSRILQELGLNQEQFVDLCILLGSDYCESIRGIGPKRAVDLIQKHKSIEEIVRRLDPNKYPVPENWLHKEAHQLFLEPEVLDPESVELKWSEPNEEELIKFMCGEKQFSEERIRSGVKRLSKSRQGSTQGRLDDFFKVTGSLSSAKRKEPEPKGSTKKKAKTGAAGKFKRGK

| Structure (SMILES) | activity, negative = inhibition [%] | Potency |
| --- | --- | --- |
| CCC(=O)N1CCN(C(=O)c2ccccc2)CC1 | -2.31 |  |
| O=C(O)/C=C/c1ccc(O)c(O)c1 | -9.06 |  |
| N[C@@H](CS(=O)O)C(=O)O | -2.05 |  |
| O=c1[nH]c(=S)[nH]c(-c2ccccc2)c1Cc1c(O)ccc2ccccc12 | -18.9 |  |
| Brc1c(Br)c(Br)c2[nH]cnc2c1Br | -15.3 |  |
| N[C@@H](CCC(=O)N[C@H](CSN=O)C(=O)NCC(=O)O)C(=O)O | -16.5 |  |
| CC(N)(Cc1ccc(O)c(O)c1)C(=O)O (stereo not given) |  | 2.38 µM (active) |
| CC(N)=NCCCC[C@@H](N)C(=O)O | -4.06 |  |
| c1ccc(C2CN3CCSC3=N2)cc1 (stereo not given) | -6.89 |  |
| NS(=O)(=O)c1cccc2c1c([N+](=O)[O-])cc1nc(O)c(O)nc12 | -18.7 |  |
| N#Cc1cc([N+](=O)[O-])c2sc(C(N)=O)[n+]([O-])c2c1 | -7.93 |  |
| O=S(=O)(c1cccc2c(Cl)cccc12)N1CCCNCC1 | -6.5 |  |
| Oc1cc2c(cc1O)C(c1ccccc1)CNCC2 (stereo not given) | -2.77 |  |
| COc1ccccc1N1CCN(CCN(C(=O)c2ccc(F)cc2)c2ccccn2)CC1 | -1.49 |  |
| C=C1C[C@@]23CC[C@H]4[C@@](C)(CCC[C@@]4(C)C(=O)OC4OC(CO)C(O)C(O)C4O)[C@@H]2CC[C@]1(OC1OC(CO)C(O)C(O)C1OC1OC(CO)C(O)C(O)C1O)C3 (stereo not given in full) | -10.4 |  |
| O=C(O)c1cc2cc(F)ccc2[nH]1 | 1.68 |  |
| CCCCCCCCCCCCCCCCCCOC[C@H](COP(=O)([O-])OCC[N+](C)(C)C)OC | -3.5 |  |
| CCCCCCCCCCCCCCC[C@H](O)[C@H](N)CO | -3.1 |  |
| Nc1ncnc2c1nc(Br)n2C1OC2COP(=O)(O)O[C@@H]2C1O (stereo not given in full) | 1.3 |  |
| O=C(O)CCC/C=C\C[C@@H]1[C@@H](/C=C/[C@H](O)C2Cc3ccccc3C2)[C@@H](F)C[C@@H]1O | -6.16 |  |

| Structure (SMILES) | activity, negative = inhibition [%] | Potency |
| --- | --- | --- |
| CCSC(=N)N | 5.77 |  |
| O=C(O)C1CN(CCCP(=O)(O)O)CCN1 (stereo not given) | 0.184 |  |
| CN1Cc2sccc2C(c2ccc(O)c(O)c2)C1 (stereo not given) | -8.12 |  |
| CNc1cc(NS(=O)(=O)c2ccc(N)cc2)nc(NC)n1 | -4.28 |  |
| NC1(C(=O)O)CCc2cc(C(=O)O)ccc21 (stereo not given) | -6.69 |  |
| Cn1cc(C(F)(F)F)nc1-c1ccc(OCC(O)CNCCOc2ccc(O)c(C(N)=O)c2)cc1 (stereo not given) | -0.377 |  |
| COc1cc(CC(=O)O)ccc1O | -2.14 |  |
| CNc1ncnc2c1ncn2[C@H]1C[C@H](OP(=O)(O)O)[C@@H](COP(=O)(O)O)O1 | -1.18 |  |
| COc1ccc2c(c1)c(CC(=O)O)c(C)n2Cc1ccc(Cl)cc1 | -4.56 |  |
| COc1cc(CNC(=O)CCCCCCC(C)C)ccc1O | -7.98 |  |
| Nc1nc2c(cnn2CCc2ccccc2)c2nc(-c3ccco3)nn12 | -6.27 |  |
| COc1ccc2c(c1)CCC1C2CC[C@@]2(C)C1CC[C@@H]2NCCCCCCN1C(=O)C=CC1=O (stereo not given in full) | -4.07 |  |
| c1ccc2c(c1)CCC[C@H]2Nc1nc2ccccc2[nH]1 | -2.57 |  |
| Cc1nc(N=Nc2ccc(C(=O)O)cc2)c(COP(=O)(O)O)c(C=O)c1O | -11.1 |  |
| O=c1cc(-c2ccccc2F)[nH]c2cc3c(cc12)OCO3 | -0.566 |  |
| CC(=O)C(C)=O | -3.6 |  |
| CN(C)CCCc1cc(C(=O)Nc2ccc(-c3ccncc3)cc2)ccc1O | -8.02 |  |
| CCCCCCC(=O)OC1CC(C)(C)NC(C)(C)C1 | 0.395 |  |
| Oc1cc(O)c2c(c1)O[C@H](c1ccc(O)c(O)c1)[C@@H](O)C2 |  | 4.74 µM (active) |
| c1ccc(C(NCc2cccnc2)(c2ccccc2)c2ccccc2)cc1 | -16.3 |  |

— PubChem BioAssay (NCATS)
